HT1080-NT tox = qHTS for induction of synthetic lethality in tumor cells producing 2HG: qHTS for the HT-1080-NT fibrosarcoma cell line; HT-1080-NT fibrosarcoma viability, CellTiter-Glo ATP luminescence, 48 h; Potency, µM (doses to about 46.1 µM), inactives show at the highest dose activity, negative = less viability, actives largely listed as cytotoxic; 360,000 compounds, 1.6% hits;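 further: NT is the 2HG producing partner of a matched IDH1 knockdown line; potency means the concentration at half of the fitted maximal effect; 0% = DMSO-treated cells and -100% = media-only wells without cells; nearly all actives have a fitted effect of over 55% in size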
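750 cells/well, RPMI + 5% FBS; 2 h settle, compound pin-transfer, 48 h at 37 degrees C. CellTiter-Glo 10 min RT, luminescence. Normalized to DMSO and media-only wells.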
IL-1B inflam inh = qHTS for Inhibitors of Inflammasome Signaling: IL-1-beta AlphaLISA Primary Screen | THP-1 LPS/ATP IL-1B secretion, AlphaLISA, 16 h; stronger effect = lower value | 360,000 compounds, 4.7% hits | AID 743279, 2014 | activity change, % at 57.5 µM; in the data active means activity change below about -50%; inconclusive means mostly about -30% to -49%
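THP-1 cells pretreated 1 hr with compounds (up to 57.5 uM final), then stimulated with LPS (250 ng/mL final) plus ATP (1.25 mM final); secreted IL-1B measured by AlphaLISA after 16 hr, decreased signal indicating inhibition.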
DT40 TDP1 no CPT = qHTS for Inhibitors of human tyrosyl-DNA phosphodiesterase 1 (TDP1): qHTS in cells in absence of CPT. DT40 Tdp1-/- hTDP1 cells, no CPT, ATP luminescence, 48 h. Potency, µM (series often up to 46.2 µM), for the others: top-dose activity change, negative = growth inhibition, most hits filed as inhibitors. 420,000 compounds, 15% hits. AID 686978, 2013; further: potency means the concentration at half of the fitted maximal effect; nearly all actives have a fitted effect of over 55% in size
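DT40 Tdp1-/-;hTDP1 cells, no CPT (DMSO vehicle only), 400 cells/well; compounds pin-transferred; ≥48 hr, 37 °C; CellTiter-Glo 30 min RT dark, luminescence read.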
ELG1 DNA repair = qHTS screen for small molecules that inhibit ELG1-dependent DNA repair in human embryonic kidney (HEK293T) cells expressing luciferase-tagged ELG1; Potency, µM (highest dose often 46.1 µM), for the others: at the highest dose activity change, negative = inhibition, most hits filed as inhibitors; 330,000 compounds, 2.3% hits; HEK293T ELG1-luciferase reporter, luminescence, 16 h; DNA damage induced by 5-fluorouridine; further: potency means the concentration at half of the fitted maximal effect; nearly all actives have a fitted effect of over 55% in size
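5-Fluorouridine DNA damage + compound/DMSO, 2,000 cells/well, 16 h, 37 °C/5% CO2. ONE-Glo, 30 min RT, luminescence. Readout = decrease in reporter signal.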
HT1080 IDH1KD tx = qHTS for induction of synthetic lethality in tumor cells producing 2HG: qHTS for the HT-1080-IDH1KD cell line; 360,000 compounds, 2% hits; AID 686971, 2013; HT-1080 IDH1 knockdown viability, ATP luminescence, 48 h; Potency, µM (highest dose often 46.1 µM), without a hit: at the highest dose activity, negative = toxicity, most hits filed as cytotoxic;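 further: potency means the concentration at half of the fitted maximal effect; 0% = DMSO wells and -100% = cell-free medium wells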
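IDH1KD HT-1080 cells, 750/well, RPMI + 5% FBS; compound pinned after 2 h settling; 48 h, 37 °C; CellTiter-Glo luminescence; % activity normalised to DMSO and no-cell wells; curves fitted, classed by r2 and efficacy.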
DT40 TDP1 CPT = qHTS for Inhibitors of human tyrosyl-DNA phosphodiesterase 1 (TDP1): qHTS in cells in presence of CPT. 420,000 compounds, 12% hits. chicken DT40 Tdp1-/-;hTDP1 cells + 20 nM CPT, ATP luminescence, 48 h. Potency, µM (series often up to 46.2 µM), for the others: at the top dose activity change, negative = growth inhibition, actives largely listed as inhibitors. AID 686979, 2013; further: potency means the concentration at half of the fitted maximal effect; nearly all actives have a fitted effect of over 55% in size
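Chicken DT40 Tdp1-/- cells stably complemented with human TDP1 were seeded at 400 cells/well in medium containing 20 nM camptothecin, exposed to pin-transferred compounds, and grown at 37 °C for at least 48 hr. Viability was read as ATP luminescence.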
Starred values were filed as active, the others as inactive; u = inconclusive; x = not tested or not shown; ! = not confirmed by another sample; [ ] = another dose, or the depositor's remark. Compounds with a hit are over-represented: about 19% of the library has one in this group of screens. Unless noted, the call rests on the fitted dose curve; in most records, active means well fitted curve in the direction sought with a large enough effect; inconclusive means small, poorly fitted or top-dose-only effect, or another doubt; inactive means no such curve, though single readings can be large; an effect the other way counts as inactive or inconclusive. Unless noted, on the % scale 0 is the no-effect control and ±100 the full control effect.

SMILES	HT1080-NT tox	IL-1B inflam inh	DT40 TDP1 no CPT	ELG1 DNA repair	HT1080 IDH1KD tx	DT40 TDP1 CPT
CCOC(=O)c1ccc(NS(=O)(=O)c2ccc(Br)s2)cc1	x	x	-28%	x	x	-17%
COCC(C)n1c(SCC(=O)Nc2sccc2C(N)=O)nc2ccccc2c1=O (stereo unspecified)	-12%	-4	7.3µM*	u	-1%	21µM*
Cc1ccc(C)c(N2N=C(C(=O)N(CC(C)C)c3c(N)n(Cc4ccccc4)c(=O)[nH]c3=O)CCC2=O)c1	1%	30	2%	-7%	4%	29%
COc1ccc(Br)cc1/C=C/C(=O)c1ccc(NC(C)=O)cc1	u	-99*	4.1µM*	15µM*	u	5.8µM*
Cc1ccc(OCCOCCN2CCCCC2)c([N+](=O)[O-])c1	7%	0	0%	-20%	3%	9%
O=C(NCCCN1CCN(c2ccccc2F)CC1)c1ccc2nc(CCc3ccccc3)oc2c1	x	x	15µM*	x	x	21µM*
CCOC(=O)c1ccc(S(=O)(=O)N2CCN(C(=O)c3nn(C)c(=O)c4ccccc34)CC2)cc1	5%	6	u	-8%	3%	-25%
Cc1c(C(=O)NC(C)c2ccccc2)sc2ncnc(N(C)C3CCCCC3)c12 (stereo unspecified)	x	x	u	x	x	6.5µM*
COC(=O)C1CC(O)C(O)C(O)C1 (stereo unspecified)	9%	20	-3%	x	8%	-3%
COc1ccc(C(C)(C)NC(=O)C2CCC(=O)N(CCCN3CCCC3=O)C2)cc1 (stereo unspecified)	-1%	13	13%	4%	10%	-5%
Cc1cc(=O)oc2c3c(cc(OCC(=O)NCc4cccnc4)c12)OC(C)(C)CC3	-3%	-17	u	-27%	-10%	u
CCOC(=O)C(=O)N/N=C/c1ccc(F)cc1	25%	-2	-2%	-9%	18%	-6%
CC1=C(C(N)=O)C(c2ccc(F)cc2)n2nc(-c3ccc(N(C)C)cc3)nc2N1 (stereo unspecified)	x	x	1%	x	x	0%
Nc1ccn([C@@H]2O[C@H](CO)[C@@H](O)C2(F)F)c(=O)n1	x	x	0.0094µM*	x	x	0.0094µM*
COc1cccc(NC(=O)C2CCC(CNS(=O)(=O)c3cccc4cccnc34)CC2)c1 (stereo unspecified)	u	-5	u	-15%	-2%	6%
Cc1cc(C)cc(NC(=O)c2ccc(Cn3nc(C)c(Cl)c3C)o2)c1	u	-21	u	21µM*	u	u
COc1cc(OC)c2c(-c3ccccc3)cc(=O)oc2c1C(CC(=O)N1CCCC1)c1ccc2c(c1)OCO2 (stereo unspecified)	-10%	u	21µM*	-12%	-14%	u
O=C(NNC(=O)c1ccccc1O)c1ccc(NS(=O)(=O)c2ccc(F)c(F)c2)cc1	-15%	22	u	0%	-25%	u
COc1ccc(-c2csc(NC(=O)Cc3cc(OC)c(OC)c(OC)c3)n2)cc1OC	-11%	u	18µM*	u	u	21µM*
COc1ccc(NC(=O)c2ccc3c(=O)n(Cc4ccco4)c(=S)[nH]c3c2)c(OC)c1	0%	21	13µM*	-10%	-5%	u
Cc1ccccc1-n1nc2c(c1NC(=O)CC(C)C)CS(=O)C2 (stereo unspecified)	8%	2	24%	u	8%	-5%
COc1ccc(Nc2nnc(-c3ccc(C)c(S(=O)(=O)NCc4nc5ccccc5[nH]4)c3)c3ccccc23)cc1	x	x	10µM*	x	x	21µM*
COCCCNC(=O)CCc1c(C)nc2c(c(C)nn2-c2ccccc2)c1C	-3%	20	-13%	-3%	-1%	-18%
Cc1cc(S(=O)(=O)ON2C(=O)c3ccccc3C2=O)ccc1F	1%	-16	2.1µM*	-1%	0%	3.3µM*
O=c1c2sc3ccccc3c2n(Cc2cccc(Cl)c2)c(=O)n1Cc1ccccc1	x	x	u	x	x	13µM*
SMILES	HT1080-NT tox	IL-1B inflam inh	DT40 TDP1 no CPT	ELG1 DNA repair	HT1080 IDH1KD tx	DT40 TDP1 CPT
CC(=O)c1ccc(OCCCC(=O)Nc2ccc(C)c(S(=O)(=O)N3CCCCC3)c2)cc1	u	-25	u	u	-10%	u
COc1cccc(C(=O)Oc2c(Sc3ccc(C)cc3)c(C)nn2C(C)(C)C)c1OC	x	x	23µM*	x	x	16µM*
CCOc1ccc(OCC)c(NC(=O)C2CCCN(c3nc(C)cc(C)n3)C2)c1 (stereo unspecified)	12%[9.24 µM]	17	21µM*	u	u	23µM*
COc1ccc2ccccc2c1CN1CCc2nnc(CNC(=O)c3cccc(F)c3)n2CC1	x	x	-24%	x	x	12%
COC(=O)c1ccc(/C=N/NC(=O)C(=O)NCc2ccccc2)cc1	9%	28	-1%	11%	18%	3%
COc1ccc(-n2cc(-c3ccccc3)c3c(NCCCN4CCOCC4)ncnc32)cc1	21µM*	-16	u	u	18µM*	u
Cn1c(=O)c2[nH]c(C(O)c3ccc(Cl)cc3)nc2n(C)c1=O (stereo unspecified)	-1%	26	u	x	-5%	u
CC(=O)Nc1ccc(C=NN=C2c3ccccc3-c3ccccc32)cc1	-25%	4	u	x	u	26µM*
CCOC(=O)c1c(C)[nH]c(C(=O)OCC(=O)NCc2ccco2)c1C	-4%	-14	23µM*	x	-1%	18µM*
CC(C)[C@@H]1O[C@H](CCc2ccccc2)CC2=C1C(=O)OC(C)(C)O2	-12%	33	15µM*	x	-22%	15µM*
O=C(COC(=O)CCC1CCCC1)Nc1ccc(F)cc1Cl	2%	-17	5%	15%	1%	-10%
COc1ccc(N2CCN(C(=O)c3csc4ccccc34)CC2)cc1	9%	-6	u	-10%	12%	-21%
CN(C)S(=O)(=O)N1CCC(Oc2cccc(C(=O)NC3CCCCC3)c2)CC1	-25%	0	u	-17%	-23%	18µM*
CCCCNC(=O)C1(C)CCCCN1C(=O)c1cc(OC)ccc1Br (stereo unspecified)	9%	-96*	u	x	u	u
O=c1c2sccc2nc(SCc2ccc([N+](=O)[O-])cc2)n1Cc1ccccn1	-14%	u	16µM*	u	-11%	u
NC(=O)c1ccc(NC(=O)CCN=C2NS(=O)(=O)c3ccccc32)cc1	2%	0	-2%	3%	12%	-1%
COc1ccc(CCNC(=S)Nc2ccccc2)cc1	-2%	0	u	u	-1%	u
